Growth data for 8 molecules are collected here from PubChem BioAssay (NCI).

SMILES strings stand for the structures. This is part of a sample that, as a whole, favours compounds with a hit. Of some 83,000 tested, about 20% had one in any assay.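 Negative percent growth values reflect cell death: -40 means 40% of the cells present at the start died, and -100 means all died.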 Unmarked numbers belong to inactive results. Active and inactive are the calls of the source. Rule for the calls: active = growth percent below 10; inactive = the rest.

What all share (assay): NCI-60 one-dose screen, 48 h (100 = growth as untreated, 0 = no growth, -100 = all killed)
What all share (details): 10 µM unless noted

In experiment [1] the test system is SK-MEL-2 melanoma.
Experiment [2] relates to EKVX NSCLC.
Experiment [3] deals with SN12C renal.
The subject of experiment [4] is UO-31 renal.
Experiment [5] deals with TK-10 renal.
The subject of experiment [6] is ACHN renal.
Experiment [7] has as its system A498 renal.
The subject of experiment [8] is CCRF-CEM leukemia.
In experiment [9] the test system is MOLT-4 leukemia.
The subject of experiment [10] is SR leukemia.
In experiment [11] the test system is OVCAR-8 ovarian.
Experiment [12] has as its system OVCAR-5 ovarian.
Experiment [13] relates to OVCAR-4 ovarian.
Experiment [14] relates to SK-OV-3 ovarian.
The test system of experiment [15] is IGROV1 ovarian.
Experiment [16] deals with OVCAR-3 ovarian.
The test system of experiment [17] is HS 578T breast.
In experiment [18] the test system is NCI/ADR-RES ovarian.
Experiment [19] has as its system RPMI-8226 leukemia.

In the case of `CCCCCCCCOC(=O)c1c(C)[nH]c(/C=C2\N=C(c3ccc[nH]3)C=C2OC)c1C`, the growth was -70.3% (active) in [1]; 27.8% in experiment [2]; 11.7% in experiment [3]; -52.1% (active) in [4]; 9.67% (active) in [5]; -18.9% (active) in experiment [6]. Further, the growth in [7] is -7.97% (active); in [8], 17.7%; in experiment [9], 4.33% (active); in [10], 14.1%; in experiment [11] it was 4.86% (active); in experiment [12] it was 15.2%. Moreover, the growth in experiment [13] is 4.99% (active); in [14] it was 20.8%; in experiment [15] it was 10.1%; in experiment [16], -38.6% (active); in experiment [17], -27.8% (active); in [18], 15.9%.

For `O=C(Nc1cccc(Cl)c1)Oc1c(Cl)c(Cl)c(Cl)c(Cl)c1Cl`, the growth in experiment [1] is 100%; in [2], 78.9%; in experiment [3], 97.1%; in [4], 72.1%; in [5] it was 125%; in experiment [6] it was 95.6%. Also, the growth in experiment [7] was 78.8%; in experiment [8] it was 94.4%; in experiment [9] it was 96%; in [10], 96.3%; in experiment [19], 95.4%; in [11], 98.9%. Further, the growth was 95.2% in experiment [12]; 89% in experiment [13]; 85% in [14]; 87.8% in [15]; 101% in experiment [16]; 82.8% in [17]. Further, in experiment [18], the growth is 103%.

For `COc1ccc(CNc2c3ccccc3nc3ccccc23)cc1OC`, the growth in experiment [1] was 38.6%; in experiment [2], 15.2%; in experiment [3], 22.5%; in [4], 12.1%; in [5], 32.3%; in [6], 4.11% (active). For the same molecule, the growth in experiment [7] is -12.1% (active); in experiment [8], 30.5%; in experiment [9] it was 10.6%; in [10], 8.57% (active); in [19] it was 0.62% (active); in experiment [11] it was 23.9%. Further, the growth in experiment [12] is 27.5%; in experiment [13] it was 21.4%; in [14] it was 41.2%; in experiment [15], 10.9%; in experiment [16], 43.7%; in experiment [17], 37.2%. In experiment [18], the growth is 19.3%.

Consider `O=C1OCC2=C1C(c1cccc(F)c1)c1cc3c(cc1N2CCO)CCC3` (centres undefined), for which the growth in experiment [1] was 27%; in experiment [2], 40.9%; in experiment [3] it was 26.7%; in experiment [4] it was 37.8%; in experiment [5] it was 57.5%; in [6], 22.8%. For the same molecule, the growth in experiment [8] was 5.27% (active); in experiment [9], 11.4%; in experiment [10], 12.3%; in experiment [19], 23.3%; in [11], 13.5%; in [12] it was 36.2%. Moreover, the growth was 48.8% in experiment [13]; 32.8% in experiment [14]; 23.5% in experiment [15]; -24.9% (active) in experiment [16]; 41.2% in [17]; 13.3% in experiment [18].

Take `CC(Cc1cccc2ccccc12)C(N)=O` (centres undefined): the growth in experiment [1] is 105%; in experiment [2], 104%; in [3] it was 97.2%; in experiment [4], 87.3%; in experiment [5] it was 98.7%; in experiment [6] it was 103%. Moreover, the growth is 100% in experiment [7]; 97.1% in experiment [8]; 99.8% in experiment [9]; 101% in experiment [10]; 102% in experiment [19]; 108% in experiment [11]. The growth in [12] was 94.9%; in experiment [13] it was 107%; in experiment [14], 102%; in experiment [15] it was 96.8%; in experiment [16], 113%; in experiment [17] it was 99.2%. For the same molecule, in [18], the growth was 110%.

As for `C#CC#CC#CC#CC#CC#CC#CC#CC[C@@H]1OC[C@H](COC(=O)O[C@@H](C(=O)O[C@H]2C[C@@]3(O)[C@@H](OC(=O)c4ccccc4)[C@@H]4[C@]5(OC(C)=O)CO[C@@H]5C[C@H](O)[C@@]4(C)C(=O)[C@H](OC(C)=O)C(=C2C)C3(C)C)[C@@H](NC(=O)c2ccccc2)c2ccccc2)O1`, the growth in experiment [1] was 44.2%; in experiment [2] it was 65.8%; in [3] it was 38.6%; in [4] it was 99.6%; in experiment [5] it was 93.3%; in [6] it was 79.3%. The growth is 21.3% in [7]; 13.8% in experiment [8]; 30.9% in experiment [9]; 20.5% in experiment [10]; 9.65% (active) in [19]; 33.8% in experiment [11]. The growth in [12] was 24.3%; in experiment [13] it was 62.9%; in [14] it was 51.7%; in [15] it was 32.6%; in experiment [16], 7.3% (active); in [17] it was 5.42% (active). Further, in [18], the growth is 102%.

For `COC(=O)[C@H]1Cc2c([nH]c3ccccc23)[C@H](c2ccc3c(c2)OCO3)N1`, the growth in experiment [1] was 113%; in experiment [2] it was 95.5%; in experiment [3] it was 100%; in experiment [4], 80.2%; in experiment [5], 96%; in experiment [6] it was 98.4%. Moreover, the growth in experiment [7] is 97.5%; in [8], 96.4%; in experiment [9] it was 100%; in experiment [10] it was 103%; in experiment [19], 97.5%; in experiment [11], 103%. In addition, the growth was 100% in experiment [12]; 94% in experiment [13]; 102% in experiment [14]; 99.7% in experiment [16]; 102% in experiment [17]; 99.8% in experiment [18].

Take `COC12C=C/C(=C(/C(=O)OCc3ccccn3)C(=O)CCCCCCCCC3(OC)C=C/C(=C(/C(=O)OCc4ccccn4)C(=O)CCCCCCCC1)O3)O2`: the growth in experiment [1] was 10.8%; in experiment [2] it was -9.9% (active); in experiment [3] it was -22.2% (active); in [4], -45.7% (active); in [5], 4.32% (active); in experiment [6], -14.9% (active). For the same molecule, the growth in experiment [7] is -86.3% (active); in [8], 0.645% (active); in experiment [9] it was 0.868% (active); in experiment [10], -9.81% (active); in experiment [19] it was -14.8% (active); in experiment [11] it was 16.8%. Moreover, the growth in [12] is 34.9%; in experiment [13], 28.8%; in experiment [14], 46.3%; in experiment [15] it was -39.1% (active); in experiment [16], -36.3% (active); in experiment [17], 49.7%. The growth in [18] is 7.96% (active).
